Assay outcomes: PubChem BioAssay, National Center for Advancing Translational Sciences (NCATS)
TGFb inhibitor: qHTS for Inhibitors of TGF-b; HepG2 CAGA-GFP TGF-b/SMAD3 reporter, GFP fluorescence, 18 h; TGF-beta stimulated, 500 pg/mL final; hit rate 1.2% among 410,000; Potency, µM (highest dose often 46.1 µM), without a hit: at the top dose activity, negative = inhibition, actives largely listed as inhibitors; note: % is set by controls: 0 for no effect and ±100 for the full control effect; nearly all actives have a fitted effect of over 65% in size
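Cell-based qHTS in HEPG2 carrying a CAGA-GFP Smad reporter; compounds added before 500 pg/mL final TGF-beta, 18 h incubation at 37 degrees C, GFP fluorescence quantified per cell by imaging cytometry.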
HepG2 tox: qHTS for Inhibitors of TGF-b: Cytotox Counterscreen; HepG2 CAGA-GFP viability, ATP luminescence, 18 h; Potency, µM (highest dose often 46.1 µM), inactives show top-dose activity change, negative = cytotoxicity, actives largely listed as cytotoxic; hit rate 0.76% among 410,000; AID 588856, 2011
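HepG2 CAGA-GFP cells (1000/well, DMEM with 1% FBS) received compound, then TGF-beta at 500 pg/mL final, and were incubated 18 hours at 37 degrees C. Viability was read by CellTiter-Glo luminescence. Media-only wells were set as complete cell-killing and DMSO as no toxicity.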
ATXN2 expr inh: Primary qHTS for Inhibitors of ATXN expression; AID 1745845, 2022; HEK-293 ATXN2-luciferase reporter, luminescence, 24 h; Potency, µM (series often up to 57 µM), for the others: at the top dose activity change, negative = inhibition, most hits filed as inhibitors; hit rate 0.72% among 360,000; note: % is set by controls: 0 for no effect and ±100 for the full control effect; nearly all actives have a fitted effect of over 55% in size
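ATXN2-luciferase reporter cells (luciferase flanked by upstream and downstream ATXN2 gene portions) were treated 24 h at 37 °C with compounds at up to 57 uM. SteadyGlo luminescence gave expression; GF-AFC fluorescence gave viability.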
ATXN viability: Viability Counterscreen for Primary qHTS for Inhibitors of ATXN expression | S2 cells (HEK-293 line with an ATXN2-luciferase reporter) viability, CellTiter-Fluor protease fluorescence, 24 h | Potency, µM (series often up to 56.7 µM), usual class: cytotoxic | hit rate 0.49% among 400,000 | AID 651635, 2014; note: nearly all actives have a fitted effect of over 40% in size
GLP-1R inv ag: qHTS of GLP-1 Receptor Inverse Agonists (Inhibition Mode); hit rate 1.6% among 410,000; HEK293 GLP-1R CRE-luciferase, luminescence, 24 h; GLP-1R form is constitutively active; Potency, µM (highest dose often 38.3 µM), without a hit: top-dose activity change, negative = inhibition, most hits filed as inhibitors; note: % is set by controls: 0 for no effect and ±100 for the full control effect; nearly all actives have a fitted effect of over 55% in size
Target sequence (P43220 whole entry, looked up): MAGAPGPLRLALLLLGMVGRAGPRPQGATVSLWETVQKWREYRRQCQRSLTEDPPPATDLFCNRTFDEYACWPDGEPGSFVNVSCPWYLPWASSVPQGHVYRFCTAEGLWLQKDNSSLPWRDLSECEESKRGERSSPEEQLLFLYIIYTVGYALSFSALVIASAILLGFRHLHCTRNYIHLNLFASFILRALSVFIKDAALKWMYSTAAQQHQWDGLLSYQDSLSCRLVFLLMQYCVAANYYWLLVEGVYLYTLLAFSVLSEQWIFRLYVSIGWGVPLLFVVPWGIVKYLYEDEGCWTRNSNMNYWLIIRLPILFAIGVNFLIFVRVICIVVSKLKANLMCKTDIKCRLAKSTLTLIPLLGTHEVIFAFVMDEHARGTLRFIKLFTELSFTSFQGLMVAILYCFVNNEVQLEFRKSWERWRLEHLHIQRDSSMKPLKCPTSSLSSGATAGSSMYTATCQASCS
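Inverse agonists were sought by their lowering of basal cAMP reporter luciferase output in HEK293 cells stably carrying constitutively active human GLP-1R, after 24 h compound treatment.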
GLP1R ag: qHTS of GLP-1 Receptor Agonists | HEK293 GLP-1R CRE-luciferase, luminescence, 4-6 h; cells express a hypersensitive GLP-1R form | Glucagon-like peptide 1 receptor (Homo sapiens), P43220 | AID 624172, 2012 | Potency, µM (doses to about 45.6 µM), for inactives: at the highest dose activation, hits mostly activators | hit rate 0.007% among 380,000; note: % of control where 0% means no effect
Active calls of the source: *; i = inactive; ? = inconclusive; nt = no result given. Rows were chosen to be rich in hits. Some 3.7% of all compounds tested hit in one or more screens of this group. Calls come from the whole dose curve; as a rule, active = well fitted curve in the direction sought with a large enough effect; inconclusive = small, poorly fitted or top-dose-only effect, or another doubt; inactive = no such curve, though single readings can be large; an effect the other way counts as inactive or inconclusive. Potency is the fitted concentration of half-maximal effect.

SMILES	TGFb inhibitor	HepG2 tox	ATXN2 expr inh	ATXN viability	GLP-1R inv ag	GLP1R ag
Cc1ccc(N(C)S(=O)(=O)c2cc(-c3cnc(C4CC4)o3)ccc2C)cc1	-2%	-9%	?	i	?	0%
Cc1nnc(Sc2nc3ccccc3o2)c2ccccc12	13µM*	-68%	2%	i	?	-6%
Nc1ccccc1NC(=O)c1ccc(CNC(=O)OCc2cccnc2)cc1	nt	nt	102%	nt	nt	nt
O=C(Nc1ccc(F)c(Cl)c1)C1CCN(S(=O)(=O)c2ccc3c(c2)CCCN3C(=O)C2CCC2)CC1	0%	-19%	-30%	i	?	nt
CCn1c2ccccc2c2cc(/C=N/NC(=O)c3ccc(O)cc3)ccc21	?	10%	?	i	?	0%
Cc1cccc(OCCc2nnc(N)s2)c1C	20µM*	-11%	-8%	i	0%	9%
CN(CCOc1cccc(C(F)(F)F)c1)Cc1ccccc1	-6%	9%	nt	i	10µM*	4%
Cc1cc(C)c(C#N)c(SCCS(=O)(=O)Cc2ccc(Cl)cc2)n1	14µM*	-5%	-16%	i	10%	5%
CC(C)(C)n1nnnc1C(c1cccs1)N(Cc1ccc(Cl)cc1)CC1CCCO1 (stereo not drawn)	-6%	-21%	?	i	5µM*	1%
CN1CCCC(CN(C)C(=O)c2cnn(-c3nccc(-c4ccccc4C(F)(F)F)n3)c2C2CC2)C1 (stereo not drawn)	nt	nt	nt	i	nt	nt
Cc1ccc(S(=O)(=O)NCCc2csc(-c3cccc(F)c3)n2)cc1	?	-43%	?	?	-27%	nt
COc1ccc(OC)c(/C=N/Nc2nncn2/N=C/c2cc(OC)ccc2OC)c1	-18%	-8%	-6%	?	?	7%
c1ccc(CNc2nc(NCCOc3ccccc3)c3sccc3n2)cc1	?	11µM*	28µM*	nt	?	1%
Cc1ccccc1NC1=CC(=O)CC(C)(C)C1	1%	-1%	1%	i	-9%	21%
COc1ccc2cc(-c3nc(-c4ccc(S(C)=O)cc4)[nH]c3-c3ccncc3)ccc2c1 (stereo not drawn)	nt	nt	-17%	nt	nt	nt
O=C(NCc1ccccc1)c1nc[nH]c1C(=O)N1CCN(c2ccccc2)CC1	-7%	-3%	13%	i	10%	-4%
CCOc1ccc(CNC(=O)COc2cc(=O)n(C)c3ccccc23)cc1	3%	-11%	10%	i	-11%	-1%
S=C(Nc1ccccc1)Nc1cccc(Br)c1	-6%	-5%	nt	i	-29%	-3%
Cc1[nH]c2ccccc2c1Cc1nnc(SCc2ccccc2)o1	-23%	-20%	4%	?	11µM*	9%
CN(C)c1ccc(C(C(=O)NC2CCCCC2)N(Cc2ccco2)C(=O)c2snc(C(N)=O)c2N)cc1 (stereo not drawn)	5%	-22%	-27%	i	2µM*	6%
Cc1cc(N)n(Cc2ccc(Cl)cc2)n1	-4%	-4%	nt	i	7%	1%
CCOc1ccccc1C1CC(=O)NC(C)=C1C(=O)OCc1ccc(C)cc1 (stereo not drawn)	?	-52%	2%	i	-9%	-4%
COc1cccc(NC(=O)N2CCN(c3nc(-c4cccc(OC)c4)cs3)CC2)c1	?	-36%	nt	14µM*	13µM*	-5%
COc1ccc2c(c1)c(CC(=O)Nc1cccc(S(N)(=O)=O)c1)c(C)n2C(=O)c1ccc(Cl)cc1	16µM*	-43%	?	?	?	11%
CCCN(Cc1ccccc1)C(=S)Nc1ccc(SC(F)F)cc1	?	9%	-5%	i	10µM*	10%
Cc1ccc(OCCN2CCC2(C)C(=O)NCc2cccc3ccccc23)cc1 (stereo not drawn)	?	-13%	-23%	i	?	-2%
CCC1(C2CCN(C(=O)c3coc4c3C(=O)CCC4)CC2)NC(=O)N(CCc2scnc2C)C1=O (stereo not drawn)	nt	nt	nt	i	nt	nt
